Data taken from the supplement of paper PMC12819154, “High-throughput peptide-centric local stability assay extends protein–ligand identification to membrane proteins, tissues and bacteria” (Nature Structural & Molecular Biology, 2025).

Compound: Nc1ncnc2c1ncn2[C@@H]1O[C@H](COP(=O)(O)OP(=O)(O)OP(=O)(O)O)[C@@H](O)[C@H]1O [adenosine 5'-triphosphate]
Experiment: log2 fold change of tryptic peptide abundance, ligand vs vehicle (limited proteolysis) (log2 ratio); higher = more trypsin-susceptible (destabilized)
Details: ligand concentration: 5 mM; sample: E. coli desalted lysate; replicate design: treated before aliquoting
Experimental: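 HT-PELSA: desalted E. coli K-12 BW25113 lysate (with 12 mM MgCl2) incubated with 5 mM ATP (pH 7) or water for 30 min at 25 C, then a 4 min trypsin pulse at 22 C. Peptides were quantified by DIA-MS (4 replicates). Value is the peptide log2 fold change (treated/control); negative = stabilized. Scale: negative = ligand-stabilized region.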
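Further: lysate desalted by size exclusion to strip endogenous ATP, peptide intensities built from DIA-NN precursor signals, and peptides missing any value discarded before comparison.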

Target	log2 fold change
UniProt P25748 (peptide sequence: IGYLSSSHGIEDDAMRK, peptide start residue: 179)	0.977
UniProt P36995 (peptide sequence: VTFSIESGAK, peptide start residue: 51)	-0.289
UniProt P0AFU8 (peptide sequence: FSDEIGGHLMSGHIMTTAEVAK, peptide start residue: 90)	0.559
UniProt P75915 (peptide sequence: VLGSLYYR, peptide start residue: 10)	0.747
UniProt Q46915 (peptide sequence: AMNSEAVVR, peptide start residue: 181)	-0.607
UniProt P76594 (peptide sequence: SEVQGVMLYLR, peptide start residue: 533)	-2.33
UniProt P39342 (peptide sequence: MGPVTEDER, peptide start residue: 387)	-1.06
UniProt P77795 (peptide sequence: IEQVDSPR, peptide start residue: 213)	-0.95
UniProt P14377 (peptide sequence: LVALGHLAAGVAHEIR, peptide start residue: 242)	1.01
UniProt P27859 (peptide sequence: ELLPLIPAEK, peptide start residue: 188)	-0.738
UniProt P31802 (peptide sequence: GMSGLDTLNALRR, peptide start residue: 64)	0.209
UniProt P77300 (peptide sequence: STLHSLLK, peptide start residue: 38)	-0.881
UniProt P45799 (peptide sequence: SLQKPTILNVETVAR, peptide start residue: 4)	-1.1
UniProt P77433 (peptide sequence: GEFLNNVAQALGRPLR, peptide start residue: 5)	0.243
UniProt P37182 (peptide sequence: ESGVEAIPR, peptide start residue: 151)	0.522
UniProt P77615 (peptide sequence: AIEELQYQPNKLAR, peptide start residue: 40)	0.358
UniProt P27828 (peptide sequence: DTTERPEAVTAGTVR, peptide start residue: 309)	-0.6
UniProt P76273 (peptide sequence: CGISNVALTHFDGR, peptide start residue: 165)	0.512
UniProt P0A9P6 (peptide sequence: RFMKEPQEVR, peptide start residue: 200)	-2.4
UniProt P76545 (peptide sequence: YLDFAEDREHAESVATK, peptide start residue: 7)	-2.38

Target	log2 fold change
UniProt P23874 (peptide sequence: ISVAGAQEK, peptide start residue: 149)	-4.86
UniProt P37349 (peptide sequence: LIAKGPEAEEALIAFR, peptide start residue: 217)	0.492
UniProt P0C0T5 (peptide sequence: WTSAQLLRPQALDLVSR, peptide start residue: 130)	0.388
UniProt P0A6B4 (peptide sequence: QLAIFNTFCEGKPGQR, peptide start residue: 174)	0.707
UniProt P18775 (peptide sequence: IAHAVDSAIPTK, peptide start residue: 42)	-0.536
UniProt P36683 (peptide sequence: EALGLPHSDVFR, peptide start residue: 359)	0.334
UniProt P77272 (peptide sequence: LRLGVHDSSLVDPNIK, peptide start residue: 33)	0.714
UniProt P15038 (peptide sequence: LHTEDITAR, peptide start residue: 265)	-2.37
UniProt P21345 (peptide sequence: EVLGKFDKTADQ, peptide start residue: 426)	-1.41
UniProt P32684 (peptide sequence: ITLVQGLNR, peptide start residue: 179)	0.498
UniProt P39177 (peptide sequence: FEEHLQHEAQER, peptide start residue: 58)	-2.59
UniProt P32144 (peptide sequence: NILLVADHTK, peptide start residue: 206)	-0.398
UniProt P56580 (peptide sequence: KIVYITAGTRPAIVDK, peptide start residue: 26)	1.13
UniProt P37342 (peptide sequence: SESLDDFFTR, peptide start residue: 261)	0.46
UniProt P27848 (peptide sequence: GHALEAVAK, peptide start residue: 192)	0.631
UniProt P33940 (peptide sequence: EYYPQAK, peptide start residue: 403)	-1.61
UniProt P37634 (peptide sequence: HSFHAGNHADVLK, peptide start residue: 6)	-1.17
UniProt P31470 (peptide sequence: EGEGVTITNLR, peptide start residue: 74)	-0.324
UniProt P75682 (peptide sequence: AWRDGDVAK, peptide start residue: 229)	-1.32
UniProt P24230 (peptide sequence: TLVAALAALR, peptide start residue: 303)	-1.21
